About 79,000 compounds went through this panel and 15% of them were active in at least one assay; those are over-represented in the sample as a whole. Unmarked numbers belong to inactive results. The source made the active and inactive calls. Rule as the data show it: active = growth inhibition above about 70%; inactive = the rest. Where a SMILES comes first, the peptide text is derived from it. The star is where a group is joined. Cbz = O=C(OCc1ccccc1)*

Experiment [1] in a line: NCI Yeast Anticancer Drug Screen. Data for the rad50 strain (AID 155).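 Also: 0% = growth of vehicle-only cultures of the same strain.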 The note with it: S. cerevisiae rad50 strain growth inhibition, hits give high values. In short, it runs like this: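 Growth of the mutant yeast was measured after compound exposure and referenced to vehicle-treated cultures.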
The nature of experiment [2]: NCI Yeast Anticancer Drug Screen. Data for the mec2-1 strain (AID 157). The note with it: S. cerevisiae mec2-1 strain, hits give high values. In short, it runs like this: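 Strain: mec2-1 (DNA repair/cell cycle alteration). Compound exposure, then growth measured; inhibition expressed relative to vehicle.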
Experiment [3] in a line: NCI Yeast Anticancer Drug Screen. Data for the sgs1 mgt1 strain (AID 161).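 Also: 0% = growth of cultures given vehicle only.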 To be noted: S. cerevisiae sgs1 mgt1 strain, hits give high values. The gist of the method: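 Genetically altered yeast, compound exposure, growth inhibition relative to vehicle.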
A short description of experiment [4]: NCI Yeast Anticancer Drug Screen. Data for the cln2 rad14 strain (AID 165).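 Also: 0% = growth equal to vehicle treated cultures.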 To be noted: S. cerevisiae cln2 rad14 strain, hits give high values. In short, it runs like this: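 Compounds are applied to the cln2 rad14 yeast strain, and growth is then compared with that of vehicle-treated cultures to give inhibition.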
Experiment [5] can be described thus: NCI Yeast Anticancer Drug Screen. Data for the bub3 strain (AID 167). To be noted: S. cerevisiae bub3 mutant strain, hits give high values. The gist of the method:
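Whole-cell yeast assay. The mutant strain was incubated with compounds, and growth inhibition was determined by comparison with vehicle-treated cells.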

The nature of experiment [6]: NCI Yeast Anticancer Drug Screen. Data for the mlh1 rad18 strain (AID 175). To be noted: S. cerevisiae mlh1 rad18 strain growth inhibition, hits give high values. The gist of the method:
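Read-out is yeast growth inhibition, calculated against vehicle-only controls. The compound was applied to a strain engineered with DNA damage repair alterations.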

[7] abbreviates: at 5.0 µM (retest, dose inferred, filed as 0.5).
[8] abbreviates: at 50.0 µM (retest, dose inferred, filed as 5.0).

Take `CCOC(=O)CNC(=O)CNC(=O)CNC(=O)OCc1ccccc1` (Cbz-Gly-Gly-Gly-OEt): the growth inhibition was -9% in experiment [1] (setting [7]); -3% in experiment [1] (setting [8]); 7.6% in experiment [1] (at 50.0 µM); -11% in experiment [2] (setting [7]); -3% in experiment [2] (setting [8]); -0.7% in experiment [2] (at 50.0 µM). Further, the growth inhibition in experiment [3] (setting [7]) is -7%; in experiment [3] (setting [8]), 4%; in experiment [3] (at 50.0 µM), -12.2%; in experiment [4] (setting [7]) it was -62%; in experiment [4] (setting [8]), -4%; in experiment [4] (at 50.0 µM) it was 38.5%. Further, the growth inhibition is -7% in experiment [5] (setting [7]); 42% in experiment [5] (setting [8]); 13.8% in experiment [5] (at 50.0 µM); 1% in experiment [6] (setting [7]); -13% in experiment [6] (setting [8]); 14.2% in experiment [6] (at 50.0 µM).

For `CS/C(=N\C(=S)N(C)C)N(c1ccccc1)c1nc(=[N+](C)C)ss1`, the growth inhibition is 27% in experiment [1] (setting [7]); 98% (active) in experiment [1] (setting [8]); 98.5% (active) in experiment [1] (at 50.0 µM); 13% in experiment [2] (setting [7]); 67% in experiment [2] (setting [8]); 99.5% (active) in experiment [2] (at 50.0 µM). The growth inhibition is 38% in experiment [3] (setting [7]); 98% (active) in experiment [3] (setting [8]); 97.9% (active) in experiment [3] (at 50.0 µM); 1% in experiment [4] (setting [7]); 99% (active) in experiment [4] (setting [8]); 86.1% (active) in experiment [4] (at 50.0 µM). For the same molecule, the growth inhibition in experiment [5] (setting [7]) was 27%; in experiment [5] (setting [8]), 97% (active); in experiment [5] (at 50.0 µM), 98.8% (active); in experiment [6] (setting [7]), 22%; in experiment [6] (setting [8]), 98% (active); in experiment [6] (at 50.0 µM) it was 98.7% (active).

Turning to `CN(C)C1C[C@@H](O[Si](C)(C)C(C)(C)C)C=C1S(=O)(=O)c1ccccc1` (stereo not given in full), the growth inhibition was -16% in experiment [1] (setting [7]); 100% (active) in experiment [1] (setting [8]); 44.8% in experiment [1] (at 50.0 µM); -4% in experiment [2] (setting [7]); 100% (active) in experiment [2] (setting [8]); 47.8% in experiment [2] (at 50.0 µM). Besides, the growth inhibition in experiment [3] (setting [7]) was -18%; in experiment [3] (setting [8]), 100% (active); in experiment [3] (at 50.0 µM), 36.4%; in experiment [4] (setting [7]), -14%; in experiment [4] (setting [8]) it was 99% (active); in experiment [4] (at 50.0 µM), 33.5%. Further, the growth inhibition in experiment [5] (setting [7]) is -14%; in experiment [5] (setting [8]) it was 100% (active); in experiment [5] (at 50.0 µM), 7.75%; in experiment [6] (setting [7]) it was 4%; in experiment [6] (setting [8]), 100% (active); in experiment [6] (at 50.0 µM), 58%.

With `N=C(N)SCc1ccc(Br)cc1`, the growth inhibition in experiment [1] (setting [7]) was -13%; in experiment [1] (setting [8]), -17%; in experiment [1] (at 50.0 µM) it was -2.75%; in experiment [2] (setting [7]), -29%; in experiment [2] (setting [8]), -23%; in experiment [2] (at 50.0 µM), 13.8%. Moreover, the growth inhibition is -20% in experiment [3] (setting [7]); -15% in experiment [3] (setting [8]); -15.9% in experiment [3] (at 50.0 µM); -16% in experiment [4] (setting [7]); -4% in experiment [4] (setting [8]); 27.6% in experiment [4] (at 50.0 µM). Further, the growth inhibition in experiment [5] (setting [7]) was -18%; in experiment [5] (setting [8]), 35%; in experiment [5] (at 50.0 µM), 16.9%; in experiment [6] (setting [7]) it was -29%; in experiment [6] (setting [8]), 2%; in experiment [6] (at 50.0 µM), 19.9%.

As for `N#CC1(C#N)C2C=CC(C3CCC=C32)C1(C#N)C#N` (stereo not given), the growth inhibition is 14% in experiment [1] (setting [7]); 93% (active) in experiment [1] (setting [8]); 0.4% in experiment [1] (at 50.0 µM); 17% in experiment [2] (setting [7]); 97% (active) in experiment [2] (setting [8]); 45.3% in experiment [2] (at 50.0 µM). In addition, the growth inhibition in experiment [3] (setting [7]) is 11%; in experiment [3] (setting [8]), 96% (active); in experiment [3] (at 50.0 µM), 60.5%; in experiment [4] (setting [7]), 10%; in experiment [4] (setting [8]), 60%; in experiment [4] (at 50.0 µM) it was -16.2%. Further, the growth inhibition in experiment [5] (setting [7]) was 25%; in experiment [5] (setting [8]), 97% (active); in experiment [5] (at 50.0 µM), 95% (active); in experiment [6] (setting [7]) it was 25%; in experiment [6] (setting [8]), 97% (active); in experiment [6] (at 50.0 µM), 68.8%.

Regarding `CCCCCN(CCCCC)C(=O)CCl`, the growth inhibition in experiment [1] (setting [7]) is -2%; in experiment [1] (setting [8]), 30%; in experiment [1] (at 50.0 µM), 68.6%; in experiment [2] (setting [7]) it was -3%; in experiment [2] (setting [8]), 15%; in experiment [2] (at 50.0 µM), 53.5%. The growth inhibition in experiment [3] (setting [7]) is -3%; in experiment [3] (setting [8]), 10%; in experiment [3] (at 50.0 µM), 69.2%; in experiment [4] (setting [7]), 8%; in experiment [4] (setting [8]), 7%; in experiment [4] (at 50.0 µM) it was -6.75%. Moreover, the growth inhibition is 12% in experiment [5] (setting [7]); 58% in experiment [5] (setting [8]); 82.5% (active) in experiment [5] (at 50.0 µM); -1% in experiment [6] (setting [7]); 23% in experiment [6] (setting [8]); 85.3% (active) in experiment [6] (at 50.0 µM).

On to `COc1ccc(CCCCI)cc1`, for which the growth inhibition was -4% in experiment [1] (setting [7]); 95% (active) in experiment [1] (setting [8]); 94.6% (active) in experiment [1] (at 50.0 µM); -14% in experiment [2] (setting [7]); 94% (active) in experiment [2] (setting [8]); 95.2% (active) in experiment [2] (at 50.0 µM). Besides, the growth inhibition in experiment [3] (setting [7]) was -6%; in experiment [3] (setting [8]), 97% (active); in experiment [3] (at 50.0 µM), 94.2% (active); in experiment [4] (setting [7]) it was 2%; in experiment [4] (setting [8]), 97% (active); in experiment [4] (at 50.0 µM), 96.4% (active). The growth inhibition in experiment [5] (setting [7]) is 0%; in experiment [5] (setting [8]), 96% (active); in experiment [5] (at 50.0 µM), 97% (active); in experiment [6] (setting [7]) it was 16%; in experiment [6] (setting [8]), 98% (active); in experiment [6] (at 50.0 µM) it was 96.9% (active).

As to `Cc1ccc(C(C)(C)C)c(O)c1O`, the growth inhibition in experiment [1] (setting [7]) was 4%; in experiment [1] (setting [8]), 98% (active); in experiment [1] (at 50.0 µM), 91.2% (active); in experiment [2] (setting [7]) it was -18%; in experiment [2] (setting [8]) it was 98% (active); in experiment [2] (at 50.0 µM), 91.7% (active). In addition, the growth inhibition in experiment [3] (setting [7]) is 1%; in experiment [3] (setting [8]), 52%; in experiment [3] (at 50.0 µM) it was 92.1% (active); in experiment [4] (setting [7]), 8%; in experiment [4] (setting [8]), 98% (active); in experiment [4] (at 50.0 µM) it was 91.8% (active). For the same molecule, the growth inhibition is -9% in experiment [5] (setting [7]); 98% (active) in experiment [5] (setting [8]); 91.4% (active) in experiment [5] (at 50.0 µM); -25% in experiment [6] (setting [7]); 97% (active) in experiment [6] (setting [8]); 90.5% (active) in experiment [6] (at 50.0 µM).

Consider `Cc1cc(C2c3ccccc3-c3ccccc32)cc(C)c1O`, for which the growth inhibition was 9% in experiment [1] (setting [7]); 7% in experiment [1] (setting [8]); 98.3% (active) in experiment [1] (at 50.0 µM); 4% in experiment [2] (setting [7]); 5% in experiment [2] (setting [8]); 98.6% (active) in experiment [2] (at 50.0 µM). The growth inhibition is 4% in experiment [3] (setting [7]); 8% in experiment [3] (setting [8]); 98.8% (active) in experiment [3] (at 50.0 µM); -1% in experiment [4] (setting [7]); -9% in experiment [4] (setting [8]); 97.3% (active) in experiment [4] (at 50.0 µM). Moreover, the growth inhibition in experiment [5] (setting [7]) was -1%; in experiment [5] (setting [8]) it was 8%; in experiment [5] (at 50.0 µM), 97.2% (active); in experiment [6] (setting [7]), 7%; in experiment [6] (setting [8]), 18%; in experiment [6] (at 50.0 µM), 98.5% (active).

`CC(C)CCCC(=O)CCCCCCC(=O)CCN(O)C(=O)C(N)CO` (stereo not given): the growth inhibition in experiment [1] (setting [7]) was 98% (active); in experiment [1] (setting [8]) it was 98% (active); in experiment [1] (at 50.0 µM) it was 92.9% (active); in experiment [2] (setting [7]) it was 99% (active); in experiment [2] (setting [8]), 99% (active); in experiment [2] (at 50.0 µM) it was 93.5% (active). Further, the growth inhibition in experiment [3] (setting [7]) was 98% (active); in experiment [3] (setting [8]), 99% (active); in experiment [3] (at 50.0 µM) it was 94.2% (active); in experiment [4] (setting [7]), 96% (active); in experiment [4] (setting [8]), 97% (active); in experiment [4] (at 50.0 µM), 90.5% (active). Also, the growth inhibition in experiment [5] (setting [7]) was 99% (active); in experiment [5] (setting [8]) it was 98% (active); in experiment [5] (at 50.0 µM), 93.4% (active); in experiment [6] (setting [7]) it was 98% (active); in experiment [6] (setting [8]), 98% (active); in experiment [6] (at 50.0 µM), 92% (active).

The record behind these values is PubChem BioAssay (NCI).
